Data published in PubChem BioAssay (NCATS).
Inconclusive results are not listed. A call without a number means that no potency is given here. Active and inactive are the calls of the source. The call rests on the fitted dose curve; in most records, active means well fitted cell-killing curve with a large enough effect; inconclusive means small, poorly fitted or top-dose-only effect; inactive means flat fitted curve, though single readings scatter.

Experiment: Cell Viability - LYMP2-007 (AID 979);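 further: cells exposed to compound for 24 h before reading; nearly all actives have a fitted effect of over 60% in size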
Conditions: LYMP2-007 lymphoblastoid cell viability; series mostly up to 92.2 µM
Description: NIH Chemical Genomics Center [NCGC]
NIH Molecular Libraries Screening Centers Network [MLSCN]
National Institutes of Environmental Health Sciences [NIEHS]
National Toxicology Program [NTP]
We have developed a 1536-well cell-based assay for quantitative high throughput screening (qHTS) against a number of cell lines to determine in vitro cytotoxicity of small molecules. This particular assay uses a human lymphoblastoid cell line (LYMP2-007) purchased from Coriell Institute for Medical Research.
NCGC Assay Protocol Summary:
The CellTiter-Glo luminescent cell viability assay (Promega) is a homogeneous method to measure the number of viable cells in culture. The end point readout of this assay is based on quantitation of intracellular ATP, an indicator of metabolic activity, using the luciferase reaction. Luciferase catalyzes the oxidation of beetle Luciferin to oxyluciferin and light in the presence of ATP. The luminescent signal is proportional to amount of ATP present.
Using the CellTiter-Glo luminescent cell viability assay, the amount of cellular ATP was measured in the lymphoblastoid cell line with complete culture medium following compound treatment for 24 hours. The assay was performed in opaque white Kalypsys 1536-well plates. In the screen, tetraoctylammonium bromide was used as positive control. Library compounds were measured for their ability to cause acute toxicity in the cell line, as reflected by a decrease in intracellular ATP levels, in a concentration-dependent manner. […] AC50 values were determined from concentration-response data modeled with the standard Hill equation.
qHTS protocol for CellTiter Glo lymphoblastoid cellular assay
[Step] [Parameter] [Value] [Description]
1. Reagent; 5 uL; 2500 lymphoblastoid cells/well
2. Time; 5 hr; 37 C incubation
4. Controls; 23 nL; Tetraoctylammonium bromide 6.4pM to 92 uM
5. Time; 24 hr; 37 C incubation
6. Reagent; 5 uL; CellTiter Glo reagent
7. Time; 30 min; Room Temperature
8. Detection; Luminescence; Viewlux plate reader
Keywords: cell viability, cytotoxicity, lymphoblastoid cell line, luminescence, NTPHTS, NTPHTS_NCGC, NIEHS, DSSTox, MLSMR, MLSCN, NIH Roadmap, qHTS, NCGC
Potency means the concentration at half of the fitted maximal effect.

Which Potency does the source give for `CCCCCCCCOc1ccc(C(=O)O)cc1` here?
The Potency was “inactive”.

Which Potency does the source give for `CCCCCCCCC1CO1` (stereo not given) here?
Its Potency is “inactive”.

Which Potency does the source give for `O=C1c2ccccc2C(=O)C1(O)O` here?
The Potency was “inactive”.

With `c1ccncc1` as the compound, how does the Potency read?
Its Potency is “inactive”.

With `Nc1cnn([C@@H]2O[C@H](CO)[C@@H](O)[C@H]2O)c(=O)n1` as the compound, how does the Potency read?
The Potency was “inactive”.

For `O=C(OCc1ccccc1)c1ccccc1O`, which Potency is on record?
The Potency was “inactive”.

With `CCCCCCN` as the compound, how does the Potency read?
The Potency was “inactive”.

With `Cc1cc(=O)oc2cc(O)cc(O)c12` as the compound, how does the Potency read?
The Potency was “inactive”.

Which Potency does the source give for `C/C=C1/C(=O)C[C@H]2[C@@H]3CCC4=CC(=O)CC[C@]4(C)[C@H]3CC[C@]12C` here?
The Potency was 39.8 µM (active).

Which Potency does the source give for `c1c[nH]cn1` here?
The Potency was “inactive”.

Which Potency does the source give for `CCCCNCC` here?
Its Potency is “inactive”.

Which Potency does the source give for `O=C1OC(=O)c2ccccc21` here?
Its Potency is “inactive”.

For `CC(=O)OC1CC(C)OC(C)O1` (stereo not given), which Potency is on record?
The Potency was “inactive”.

Which Potency does the source give for `CC(C)COC(=O)COc1cc(Cl)c(Cl)cc1Cl` here?
The Potency was “inactive”.

With `Cc1cccnc1` as the compound, how does the Potency read?
Its Potency is “inactive”.

For `c1ccc2ncccc2c1`, which Potency is on record?
The Potency was “inactive”.

Which Potency does the source give for `O=C(O)c1cc(N=Nc2ccc([N+](=O)[O-])cc2)ccc1O` here?
Its Potency is “inactive”.

Which Potency does the source give for `C/C=C/C=C/C=O` here?
Its Potency is 39.8 µM (active).

For `Cc1ccc(O)c(N)c1`, which Potency is on record?
The Potency was 50.1 µM (active).

Which Potency does the source give for `Cc1ccc2ccc3cccc4ccc1c2c34` here?
The Potency was “inactive”.

Which Potency does the source give for `Nc1ccc2c(c1)C(=O)c1ccccc1C2=O` here?
Its Potency is “inactive”.

With `O=[N+]([O-])c1ccc(F)cc1F` as the compound, how does the Potency read?
The Potency was “inactive”.

Which Potency does the source give for `CCCCCCCC/C=C\CCCCCCCC(=O)N(CCO)CCO` here?
Its Potency is “inactive”.

For `Cc1c2ccccc2c(C)c2c1ccc1ccccc12`, which Potency is on record?
Its Potency is “inactive”.

Which Potency does the source give for `CC(C)(C)C(=O)C1C(=O)c2ccccc2C1=O` here?
Its Potency is “inactive”.

Which Potency does the source give for `O=[N+]([O-])c1ccccc1Nc1ccccc1` here?
Its Potency is “inactive”.

Which Potency does the source give for `Nc1ccc(N=Nc2ccccc2)c(N)c1` here?
The Potency was “inactive”.

With `CCOC(=O)C1OC1c1ccccc1` (stereo not given) as the compound, how does the Potency read?
The Potency was “inactive”.

For `CCC(Cl)CC(Cl)C(Cl)C(Cl)C(Cl)C(C)Cl` (stereo not given), which Potency is on record?
Its Potency is “inactive”.

For `C=C1CC[C@H](O)C/C1=C/C=C1\CCC[C@]2(C)[C@@H]([C@H](C)CCCC(C)C)CC[C@@H]12`, which Potency is on record?
Its Potency is 50.1 µM (active).

With `C=C(C#N)C(=O)OCC` as the compound, how does the Potency read?
Its Potency is “inactive”.

Which Potency does the source give for `CC(CCC(=O)O)(c1ccc(O)cc1)c1ccc(O)cc1` here?
Its Potency is “inactive”.

With `O=[N+]([O-])c1cc(N(CCO)CCO)ccc1NCCO` as the compound, how does the Potency read?
Its Potency is “inactive”.

For `CC/C=C/C/C=C/C/C=C/CCCCCCCC(=O)OCC`, which Potency is on record?
Its Potency is 31.6 µM (active).

For `COc1ccc(C)cc1N`, which Potency is on record?
Its Potency is “inactive”.

Which Potency does the source give for `N=C1C=CC(=C(c2ccc(N)cc2)c2ccc(N)cc2)C=C1` here?
The Potency was 7.94 µM (active).

Which Potency does the source give for `C=CC(=O)OCCCCCCOC(=O)C=C` here?
The Potency was 39.8 µM (active).

With `OCC(CO)(CBr)CBr` as the compound, how does the Potency read?
The Potency was “inactive”.

For `O=C(Cl)c1ccc([N+](=O)[O-])cc1`, which Potency is on record?
The Potency was “inactive”.

Which Potency does the source give for `CC(=O)c1ccc(Cl)c(Cl)c1Cl` here?
The Potency was “inactive”.
